{
  "source": "PubChem BioAssay AID651635",
  "about": "(National Center for Advancing Translational Sciences (NCATS), 2012)",
  "note": "The whole screen tested about 400,000 compounds, of which about 1,900 (0.47%) were called active. Where a call stands in place of a potency, no number is given. About 14% were inconclusive and are not listed. This is one part of a sample in which actives are shown more often than they occur. Calls come from the whole dose curve; as a rule, active = well fitted cell-killing curve with a large enough effect; inconclusive = small, poorly fitted or top-dose-only effect, or effect the other way; inactive = no such curve, though single readings can be large or run the other way. Potency is the fitted concentration of half-maximal effect.",
  "data": [
    {"assay": "Viability Counterscreen for Primary qHTS for Inhibitors of ATXN expression; note: nearly all actives have a fitted effect of over 40% in size", "conditions": "S2 cells (HEK-293 line with an ATXN2-luciferase reporter) viability, CellTiter-Fluor protease fluorescence, 24 h; series mostly up to 56.7 µM", "source_text": "Spinocerebellar ataxia type 2 (SCA2) is a multisystem neurodegenerative disease caused by a dominantly-acting mutation leading to expansion of a polyQ domain in the ataxin-2 protein (ATXN2). SCA2 patients develop progressive ataxia and later lose function in other neuronal systems. Prominent parkinsonian signs develop in some patients. Similar to many neurodegenerative disorders, no symptomatic or disease-modifying treatments are known.\nThe primary objective of the proposed research is to identify compounds inhibiting ATXN2 expression and to test them for efficacy in SCA2 mouse models. To this end, we have developed a cell-based assay paired with an in vivo mouse model using identical luciferase expression constructs. This approach takes advantage of an ATXN2-luciferase transgene, with the luciferase gene flanked by the upstream and downstream portions of the ATXN2 gene. This primary assay was tested against the NIH Molecular Libraries Small Molecule Repository (MLSMR).\nNIH Chemical Genomics Center [NCGC]\nNIH Molecular Libraries Probe Centers Network [MLPCN]\nAssay Submitter (PI): Daniel Scoles, University of Utah\nPROTOCOL TABLE (as described by Inglese J, Shamu CE and Guy RK. 2007)\nSEQUENCE No. (e.g., 1, 2, 3, etc.); […] (e.g., Cells, Incubation, Reagent, etc.); VALUE; DESCRIPTION.\n1; Cells; 4 uL; white, solid bottom, 1536-well Greiner assay plate.\n2; Incubation; 2 hr; 37 degree C in 5% humidified CO2.\n3; Compounds; 23 nL; Kalypsis pintool (Wako USA) equipped with a 1536-well pin head.\n4; Incubation; 24 hr; 37 degree C in 5% humidified CO2.\n5; Reagent; 1 uL; Gly-Phe-7-Amino-4-trifluoromethylcoumarin.\n6; Incubation; 30 min; 37 degree C in 5% humidified CO2.\n7; Detection; Fluorescence; ViewLux plate reader (PerkinElmer).\n8; Reagent; 3 uL; SteadyGlo luciferase solution (Promega).\n9; Incubation; 5 min; room temperature.\n10; Detection; Luminescence; ViewLux plate reader (PerkinElmer).\nNOTES (numbers refer to Sequence numbers above)\n1. S2 cells expressing ATXN2-luciferase reporter were suspended in phenol-red free DMEM and dispensed in assay plates using a Multidrop Combi dispenser (Thermo Fisher Scientific).\n2. Assay plates were incubated. Evaporation was prevented by covering assay plates with metal lids containing holes to allow gas diffusion.\n3. […] Vehicle-only plates, with DMSO being pin-transferred to columns 5-48, were inserted uniformly at the beginning and the end of each library to monitor and record any shifts in assay performance.\n5. 125 uM Gly-Phe-7-Amino-4-trifluoromethylcoumarin (MP Biomedicals) working concentration was used at a final concentration of 25 uM.\n7. To assess cell viability; the assay plates were read using the ViewLux high-throughput CCD imager (PerkinElmer), wherein single end-point fluorescence measurement was acquired (excitation 405/10; emission 540/25 nm).\n8. Detection reagent SteadyGlo Luciferase (Promega) was added to the assay plate.\n10. Luminescence is then measured on the ViewLux imager equipped with a clear emission filter using a 2 sec exposure. All screening operations were performed on a fully integrated robotic system (Kalypsys) containing one RX-130 and two RX-90 anthropomorphic robotic arms (Staubli).\nInglese J, Shamu CE and Guy RK, Reporting data from high throughput screening of small molecule libraries, Nature Chemical Biology, 2007, 3(8): 438-441. doi.org/10.1038/nchembio0807-438.", "values": [
      {"smiles": "COc1ccccc1C1CN(CCNC(=O)C2=CCCC2)Cc2ccccc2O1", "note": "(stereo unspecified)", "Potency": "inactive"},
      {"smiles": "Cc1ccc(-c2ccc(C(=O)N3CCc4nnc(CNC(=O)c5ccccc5)n4CC3)cc2)cc1", "Potency": "inactive"},
      {"smiles": "O=C(CSCc1ccccc1)Nc1ccccc1", "Potency": "inactive"},
      {"smiles": "COc1ccc(C(NC(=O)C2CCN(CCCc3ccccc3)CC2)c2cccs2)cc1", "note": "(stereo unspecified)", "Potency": "inactive"},
      {"smiles": "COCC(=O)Nc1cc(C(=O)N2CCCC(c3ccccc3)CC2)c2c(c1)nc(-c1ccncc1)n2C", "note": "(stereo unspecified)", "Potency": "inactive"},
      {"smiles": "COc1ccc(CCNc2ncnc3sc(C(=O)N4CCCC4)c(C)c23)cc1OC", "Potency": "inactive"},
      {"smiles": "NC(=O)CSC1=Nc2ccccc2C2=NC(CCC(=O)NCc3ccc(F)cc3)C(=O)N12", "note": "(stereo unspecified)", "Potency": "inactive"},
      {"smiles": "CCC1(C2CCN(C(=O)c3cccc(F)c3F)CC2)NC(=O)N(CCc2scnc2C)C1=O", "note": "(stereo unspecified)", "Potency": "inactive"},
      {"smiles": "O=C(NC(c1ccc(Cl)cc1)c1cnccn1)C1CCN(Cc2ccc(Cl)cc2)CC1", "note": "(stereo unspecified)", "Potency": "inactive"},
      {"smiles": "O=C(Nc1ccccc1Cl)/C(Cl)=C(\\Cl)S(=O)c1ccccc1", "note": "(stereo unspecified)", "Potency": "3.55 µM (active)"},
      {"smiles": "CC(C)NC(=O)N1Cc2cc(C(=O)NCC(F)(F)F)nc(-c3cccc(-c4cc5ccccc5o4)c3)c2[C@@H]1CCO", "Potency": "inactive"},
      {"smiles": "CCOc1ccc(NS(=O)(=O)c2ccc(N)cc2)nn1", "Potency": "inactive"},
      {"smiles": "C=CC(=O)Nc1ccc(Nc2ccnc(Nc3ccc(N4CCN(C)CC4)cc3)n2)cc1", "Potency": "14.1 µM (active)"},
      {"smiles": "CC(C)n1cnc2c(NCc3ccccc3)cc(OCC3CCN(C)CC3)cc21", "Potency": "31.6 µM (active)"},
      {"smiles": "Cc1ccc(CNC(=O)CSC2=Nc3ccccc3C3=NC(C)C(=O)N23)cc1", "note": "(stereo unspecified)", "Potency": "inactive"},
      {"smiles": "Cc1nc2ccccc2nc(C)c1=NOCc1ccc(Cl)cc1Cl", "Potency": "inactive"},
      {"smiles": "CC(C)(C)C(=O)c1c(N)[nH]c(C(=O)c2ccccc2)c1-c1ccc(F)cc1", "Potency": "inactive"},
      {"smiles": "Cn1nc(-c2ccccc2)c2cc([N+](=O)[O-])ccc21", "Potency": "inactive"},
      {"smiles": "CCc1nc2c(OCc3ccc(Cl)cc3Cl)cccn2c1N(C)C(=O)C(C)C", "Potency": "22.4 µM (active)"},
      {"smiles": "O=C(NCCc1ccccc1)c1cccc(NC(=O)c2ccccc2)c1", "Potency": "inactive"},
      {"smiles": "CCOC(=O)[C@H](CCc1ccccc1)N[C@@H](C)C(=O)N1CC2(C[C@H]1C(=O)O)SCCS2", "Potency": "inactive"},
      {"smiles": "O=C(C(=O)N1CCOc2ccc(CN3CCN(Cc4ccccn4)CC3)cc2C1)c1ccccc1", "Potency": "inactive"},
      {"smiles": "O=C1NC(=O)C2C1C(c1ccc([N+](=O)[O-])cc1)=NN2Cc1ccccc1", "note": "(stereo unspecified)", "Potency": "inactive"},
      {"smiles": "COc1ccc(Cl)cc1N(CC(=O)N/N=C/c1ccc(OCC(N)=O)cc1)S(C)(=O)=O", "Potency": "inactive"},
      {"smiles": "COc1ccc(C2=Nn3c(nnc3-c3ccccc3OC)SC2)cc1OC1CCCC1", "Potency": "15.8 µM (active)"},
      {"smiles": "C[C@H]1C[C@H]2[C@@H]3CCC4=CC(=O)C=C[C@]4(C)[C@@H]3C(=O)C[C@]2(C)[C@@]1(O)C(=O)CO", "Potency": "inactive"}
    ]}
  ]
}
